tim10-1 inh: inhibits growth of tim10-1 mutant yeast; S. cerevisiae tim10-1 ts strain growth, BacTiter-Glo, 24 h; inhibition, % at 20 µM; actives 2.2% (n = 330,000); AID 463190;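 active = inhibition of at least 40%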;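 note: mutant grown at 25 °C; 0% = DMSO wells with yeast and 100% = wells holding no yeast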
V-ATPase pHluor: alters yeast V-ATPase proton transport; response, % at 10 µM; actives 0.37% (n = 350,000); S. cerevisiae, pHLuorin cytosolic pH fluorescence; AID 504577; in the data active = response mostly above about 7.3%, no sharp cut-off; inactive = mostly below about 5.4%; note: actives read high
TIM10 inh: inhibits growth of TIM10 yeast strain; S. cerevisiae TIM10 strain growth, BacTiter-Glo luminescence, 24 h; inhibition, % at 10 µM; actives 1.4% (n = 330,000);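 active = inhibition of 40% or more at the single tested concentration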;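 note: wild-type TIM10 isogenic control strain grown at permissive 25 °C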
SKKanGAS inh: SKKanGAS growth inhibition; actives 1.3% (n = 300,000); S. pyogenes SKKanGAS, kanamycin growth, BacTiter-Glo, 6 h; inhibition, % at 7.5 µM;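 active = mean replicate score, as percent of positive control median, at least 50; inconclusive = mean below 50 but one replicate at or above 50; inactive = mean and every replicate below 50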;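 note: strain carries kanamycin resistance gene driven by streptokinase promoter and grows in 40 µg/ml kanamycin; loss of luminescence reflects streptokinase promoter inhibition or plain growth inhibition; 0% = median of DMSO wells and 100% = positive control at its reference dose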
tim23-1 inh: growth inhibitors of tim23-1 mutant yeast | S. cerevisiae tim23-1 growth, BacTiter-Glo luminescence, 24 h | inhibition, % at 20 µM | actives 1.3% (n = 330,000);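 active = growth inhibition of the mutant yeast at or above 50%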;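 note: temperature-sensitive mutant grown at 25 °C; plate controls were DMSO-treated mutant yeast for no effect and medium wells lacking yeast for full effect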
PfHsp90 yeast 2: growth inhibition of yeast expressing Plasmodium Hsp90; actives 0.32% (n = 310,000); S. cerevisiae expressing PfHsp90, BacTiter-Glo ATP, 48 h; yeast lacking PDR1 and PDR3 efflux regulators; inhibition, % at 9.4 µM;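 active = every replicate shows inhibition above about 80%, whatever the replicate mean, limit read from the data; inconclusive = mean inhibition reaches the set limit but some replicate falls short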;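 note: 0% = DMSO neutral controls and 100% = 20 µM radicicol positive controls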
TIM10 conf: TIM10 yeast growth inhibition, confirmed | shares compounds with TIM10 inh | S. cerevisiae tim10 strain growth, BacTiter-Glo luminescence, 24 h | actives 63% (n = 4,600) | inhibition, % at 10 µM | AID 463215;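 active = inhibition of yeast growth at or above a set limit in either of two replicates at 10 µM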;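 note: this counterscreen used the strain with wild-type TIM10; 0% = yeast with DMSO and 100% = medium wells lacking yeast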
Starred values were filed as active, the others as inactive; u = inconclusive; x = no result shown. Hits are enriched below; roughly 4.6% of the tested compounds scored in any of these assays.

SMILES | tim10-1 inh | V-ATPase pHluor | TIM10 inh | SKKanGAS inh | tim23-1 inh | PfHsp90 yeast 2 | TIM10 conf
O=C(NNC(=O)c1ccccc1[N+](=O)[O-])c1csc(N2CCOCC2)n1 | -10 | -1 | -1 | -6 | 2 | x | x
CC(C)(C)n1nnnc1C(c1ccncc1)N(Cc1ccccc1)Cc1ccco1 (stereo not drawn) | 31 | -2 | 42* | 26 | 34 | 0 | -4
CN(C)c1ccc(/C=C/C(=O)c2ccc3c(c2)OCCO3)cc1[N+](=O)[O-] | 36 | x | 43* | -1 | 41 | -2 | 25
CCOC(=O)C1=C(N)Oc2ccc3ccccc3c2C1c1cccnc1 (stereo not drawn) | 27 | -3 | 46* | 7 | 11 | -4 | -6
Nc1nc(-c2cccnc2)nn1C(=O)c1ccc(Cl)cc1 | x | 0 | x | 9 | x | -17 | x
CC(C)CN1C(=O)C(=O)N(CC(=O)Nc2cc(Cl)ccc2Oc2ccccc2)C1=O | 35 | 0 | 43* | 14 | 28 | x | 39*
Cc1cc(=O)c2cc3nc(-c4cccnc4)oc3c(Br)c2o1 | -9 | x | 5 | 1 | -10 | x | x
Cc1cc(NC(=S)NC(=O)C2CC2)ccc1Br | 32 | -2 | 41* | 0 | 47 | x | 42*
COc1ccc(N=Nc2nc(-c3ccccc3)c(-c3ccccc3)[nH]2)cc1 | 32 | 0 | 41* | 20 | 34 | -23 | 8
CC(C)(C)C(=O)OCc1nc(-c2ccc(F)cc2)cs1 | 38 | 7 | 41* | -5 | 31 | -23 | 39*
COc1ccc(N=C2S/C(=C\c3ccc(OC(C)C(=O)O)c(OC)c3)C(=O)N2CCc2c[nH]c3ccccc23)cc1 (stereo not drawn) | 28 | -2 | 10 | u | 26 | 12 | x
Cc1cc(C)c(C#N)c(N2CCOCC2)n1 | -12 | 0 | -1 | -7 | 2 | 9 | x
O=C(Nc1ccccc1C(=O)O)/C(=C/c1ccc(Cl)cc1Cl)NC(=O)c1ccco1 | -1 | -2 | -12 | 5 | -13 | -4 | x
COc1ccc(C(=O)O/N=C(\N)Cc2cccs2)cc1OC | 26 | 1 | 37 | -3 | 33 | 3 | x
O=C(/C=C/c1ccccc1)Nc1ccc(S(=O)(=O)N2CCOCC2)cc1 | 40 | -1 | 46* | 2 | 33 | 4 | 44*
COc1ccc(NC(=O)CC2C(=O)N(C)C(=S)N2CCc2ccc(F)cc2)cc1 (stereo not drawn) | 14 | -3 | 7 | 6 | 15 | x | x
CCOC(=O)/C(C#N)=N/Nc1c(C)n(C)n(-c2ccccc2)c1=O | 12 | -2 | 10 | 7 | -2 | 11 | x
O=C(N/N=C/c1ccccn1)c1ccc(N/N=C/c2ccccn2)cc1 | 28 | -15 | 62* | 1 | 18 | 2 | 34*
CCCOc1ncnc2c1[nH]c1ccccc12 | 2 | -3 | 48* | -4 | 34 | 32 | 31*
CCCCCCNc1c([N+](=O)[O-])c(=O)sc2ccccc12 | 3 | -3 | 33 | 5 | 37 | x | x
COc1ccccc1OCCCc1c(C)n[nH]c1C | 21 | 5 | 52* | -6 | -50 | 36 | 51*
CN(C)CCNC(=O)c1c(NC(=O)c2ccccc2)sc2c1CCCC2 | 26 | -2 | 8 | 1 | 22 | 13 | x
O=c1c(Cl)c(N/N=C/c2ccc(Br)cc2)cnn1-c1ccccc1 | 23 | -4 | 40* | 13 | 36 | -44 | -4
CCCn1cnc2cc(NC(=O)c3cccs3)ccc21 | 24 | -2 | 61* | -17 | 49 | -2 | 42*
Cc1cccc(N2CCN(S(=O)(=O)c3ccc4[nH]c(=O)ccc4c3)CC2)c1C | 11 | 3 | 11 | -7 | -3 | -39 | x
Cc1c(C(=O)NNC(=S)Nc2ccc(S(N)(=O)=O)cc2)oc2ccccc12 | 14 | -1 | 9 | -5 | 5 | -43 | x
O=C(NCCc1cccc(Cl)c1)c1ccc(OC2CCN(Cc3ccccn3)CC2)cc1 | 9 | 1 | 3 | 3 | 14 | 6 | x
O=C(N/N=C/c1ccccc1OCc1ccccc1)c1cccnc1 | 29 | 8 | 40* | 3 | 42 | 2 | 21
Cc1ccc(O)c(C(=O)/C=C/c2ccc3c(c2)OCCCO3)c1 | 38 | -3 | 49* | -48 | 37 | -7 | 56*
